# Source: PubChem BioAssay (National Center for Advancing Translational Sciences (NCATS))
# TrxR1 inh: qHTS Assay for Inhibitors of Mammalian Selenoprotein Thioredoxin Reductase 1 (TrxR1): qHTS; Thioredoxin reductase 1, cytoplasmic (Rattus norvegicus), O89049; recombinant rTrxR1, NADPH fluorescence consumption, selenite substrate; Potency, µM (doses to about 114 µM), without a hit: at the highest dose activity change, negative = inhibition, usual class: inhibitors; actives 1% (n = 390,000); AID 588453, 2011; further: potency means the concentration at half of the fitted maximal effect; nearly all actives have a fitted effect of over 65% in size
#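 Rat TrxR1 (90 nM in the dispensed reagent) was pre-reduced with 400 uM NADPH for 5 min at room temperature, then incubated with compound for 15 min. After 400 uM selenite was added, NADPH fluorescence (Ex 340/Em 450 nm) was followed for 8 min.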
# Coupling enz: qHTS Assay for Inhibitors of Fructose-1,6-bisphosphate Aldolase from Giardia Lamblia: Coupling assay counterscreen. actives 0.67% (n = 290,000). coupling enzyme system counterscreen, AmpLite Red fluorescence. activity change, negative = inhibition, % at 58.2 µM, hits read low; in the data active means activity change below about -30%
#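 Final compound at 57.5 uM, incubated 10 min at RT with coupling enzyme reagent (glyceraldehyde-3-phosphate), then 20 min with substrate and AmpLite Red detection. Fluorescence read at 525/598 nm; tests interference with the coupling assay, not aldolase inhibition.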
# TrxR1 substrate: qHTS Assay for Substrates of Mammalian Selenoprotein Thioredoxin Reductase 1 (TrxR1): qHTS; Thioredoxin reductase 1, cytoplasmic (Rattus norvegicus), O89049; AID 588456, 2011; purified TrxR1 substrate turnover, NADPH consumption readout; Potency, µM (series often up to 114 µM), for inactives: at the highest dose activity change, negative = substrate turnover; actives 0.01% (n = 390,000); further: potency means the concentration at half of the fitted maximal effect; nearly all actives have a fitted effect of over 50% in size
#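 Rat TrxR1, dispensed at 90 nM, was prereduced with 400 uM NADPH (final) for 5 min at ~22 deg C, then incubated with compound 15 min before 400 uM selenite. A first-read NADPH fluorescence drop versus no-compound background flagged substrates.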
# GALK inhibitor: qHTS Assay for Inhibitors of Human Galactokinase (GALK). P51570. Purified GALK, Kinase-Glo residual ATP luminescence. Potency, µM (titrated, usually from 57.5 µM), for the others: at the top dose activity change, negative = inhibition, hits mostly inhibitors. actives 0.007% (n = 270,000). AID 1868, 2009; further: potency means the concentration at half of the fitted maximal effect
# Target sequence (P51570 whole entry, looked up): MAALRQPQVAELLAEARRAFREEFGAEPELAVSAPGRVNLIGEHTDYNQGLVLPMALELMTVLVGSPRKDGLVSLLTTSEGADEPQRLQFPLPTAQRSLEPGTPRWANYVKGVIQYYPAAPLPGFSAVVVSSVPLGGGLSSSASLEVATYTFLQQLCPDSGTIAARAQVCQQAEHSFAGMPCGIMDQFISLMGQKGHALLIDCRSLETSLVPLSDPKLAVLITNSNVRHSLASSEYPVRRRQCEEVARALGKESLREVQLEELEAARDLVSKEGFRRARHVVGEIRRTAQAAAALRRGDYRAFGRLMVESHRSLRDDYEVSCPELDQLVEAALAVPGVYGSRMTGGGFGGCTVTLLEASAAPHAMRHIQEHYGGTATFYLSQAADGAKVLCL
#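 5 nM enzyme, 35 uM ATP, 100 uM galactose, 20 mM HEPES pH8.0, 5 mM MgCl2; 1 h RT; residual ATP by Kinase-Glo Plus luminescence, qHTS format.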
# USP1 inh: Inhibitors of USP1/UAF1: Primary Screen; Ubiquitin carboxyl-terminal hydrolase 1 (Homo sapiens), O94782; recombinant USP1/UAF1, Ub-Rhodamine cleavage fluorescence; Potency, µM (highest dose often 57.1 µM), without a hit: at the highest dose activity change, negative = inhibition, most hits filed as inhibitors; actives 0.23% (n = 390,000); further: potency means the concentration at half of the fitted maximal effect; nearly all actives have a fitted effect of over 60% in size
#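 USP1/UAF1 complex (1 nM) preincubated 15 min at room temperature with compound, then Ub-Rho substrate (150 nM final) added. Kinetic fluorescence at 480/540 nm over 6 reads at 60 s intervals; 50 mM HEPES pH 7.8, 0.5 mM EDTA, 0.1 mg/ml BSA, 1 mM TCEP, 0.01% Tween-20.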
# Starred values were filed as active, the others as inactive; ? = inconclusive; · = no result given; [ ] = another dose, or the depositor's remark. Sampled rows, rich in hits. Any-hit rate of the full collection: about 1.5%. Unless noted, the call rests on the fitted dose curve; in most records, active means well fitted curve in the direction sought with a large enough effect; inconclusive means small, poorly fitted or top-dose-only effect, or another doubt; inactive means no such curve, though single readings can be large; an effect the other way counts as inactive or inconclusive. On the % scale 0 is the no-effect control and ±100 the full control effect.
SMILES,TrxR1 inh,Coupling enz,TrxR1 substrate,GALK inhibitor,USP1 inh
Cc1ccccc1-c1nc(CS(=O)CC(=O)NCc2ccccc2)c(C)o1 (stereo not given),-53%,1,11%[57.1 µM],3%,-21%
O=C(COc1ccc(/C=C\[N+](=O)[O-])cc1)N1CCOCC1,14µM*,-4,7%,11%,-29%
NCCCCCCC(O)(P(=O)(O)O)P(=O)(O)O,·,-1,·,·,·
CC(=O)CCS(=O)(=O)c1ccc(NC(C)=O)cc1,40µM*,1,12%,3%,-15%
Oc1cccc2cnccc12,-22%,-9,-12%,-3%,-6%
CC(C)COc1ccc(C(=O)OCCN2CCCCC2)cc1,1%,1,0%,-1%,-5%
Cc1ccc(NC2=C(NC(=O)c3ccccc3)C(=O)c3ccccc3C2=O)cc1Cl,1.6µM*,-48*,?,0%,?
O=C(c1cccc(C(=O)N2CCN(c3ncccn3)CC2)c1)N1CCN(c2ncccn2)CC1,1%,2,5%,-2%,-21%
COC/C=C/C1=CC2=CC(=O)C(C)(OC(=O)c3cnc4ccccc4n3)C(=O)C2=CN1Cc1ccc2c(c1)OCO2 (stereo not given),·,-6,·,·,·
CCc1cccc2c(C(O)(c3c[nH]c4c(CC)cccc34)c3c[nH]c4c(CC)cccc34)c[nH]c12,6%,·,3%,·,·
c1cc2c(cc1C1CCCN1)OCCCO2 (stereo not given),45µM*,-1,4%,-3%,0%
CN(C)c1ccc(/C=C/c2cnnc3ccccc23)cc1,-2%,·,1%,·,·
COc1cc(OC)c(/C=C/c2ccncn2)c(OC)c1,-1%,·,-4%,·,·
c1ccc(OCCSc2nnc3sc4ccccc4n23)cc1,18%,-39*,-4%,3%,1%
Cc1nc2cc(NC(=O)N3CCN(c4ccccn4)CC3)ccc2o1,28%,3,23%,1%,-8%
N#CC1=C(N)C(C#N)(C#N)C(c2ccc[nH]2)C2CCCC=C12 (stereo not given),11µM*,-17,6%,0%,-25%
CCN(c1ccccc1)c1nc(=O)c2cccnc2s1,19%,2,-2%,1%,-18%
Cc1c(N)cc(N)cc1C(=O)O,2%,-35*,2%,0%,-10%
Cc1cccc(C)c1NC(=O)c1nc(S(=O)(=O)Cc2ccccc2F)ncc1Cl,4.5µM*,·,9%,·,·
O=C(CSCc1ccc(Cl)cc1)N/N=C/c1c(Cl)cccc1Cl,12%,0,0%,1%,-8%
CCN(CC)c1ccc(-c2nnc(SCC(=O)NCc3ccco3)n2C)cc1,8%,·,-5%,·,·
O=[N+]([O-])c1cc([N+](=O)[O-])c2nonc2c1Nc1ccc(O)cc1,28µM*,-3,-16%,7%,-25%
COc1ccc(Cn2nnnc2C(c2ccccc2)N2CCN(c3ccccc3)CC2)cc1 (stereo not given),23%,·,8%,·,·
COC(=O)[C@H](Cc1ccccc1)NC(=O)[C@@H](C)CO,·,-3,·,·,·
COc1ccc2c(c1)CCc1c(C(=O)NCCN3CCOCC3)noc1-2,40µM*,-2,2%,2%,3%
SMILES,TrxR1 inh,Coupling enz,TrxR1 substrate,GALK inhibitor,USP1 inh
COC(=O)C1=C(C)NC(=O)/C1=C\c1cc(C)n(-c2ccc(F)cc2)c1C,-3%[57.1 µM],-15,4%,1%,-15%
CN(C)c1ccc(/C=C2\C=Cc3ccccc32)cc1F,-2%,·,-4%,·,·
Cc1ccc(S(=O)(=O)N2CCN(c3nc(-c4cccs4)nc4cccnc34)CC2)cc1,?,·,2%,·,·
Cc1ccc2[nH]c3c(=O)n(CC(=O)N4CCN(c5cccc(C(F)(F)F)c5)CC4)ncc3c2c1,46%,·,10%,·,-1%
O=C(c1ccc(S(=O)(=O)Cc2cc(F)ccc2F)c([N+](=O)[O-])c1)N1CCCCC1,4.5µM*,1,0%,-1%,-14%
CC(=O)Nc1ccc(N(C(=O)c2cnccn2)C(C(=O)NC2CCCCC2)c2ccc(O)cc2)cc1 (stereo not given),7.1µM*,2,12%[57.1 µM],-2%,3%
C[N+]1(CC(=O)c2ccc(-c3ccccc3)cc2)CCOCC1,-5%,·,10%,·,·
N#C/C(=C\c1ccc(-c2ccc(Cl)c(C(=O)O)c2)o1)c1nc2ccccc2[nH]1,-34%,·,-28%,·,32µM*
Oc1ccc2ccccc2c1CNc1ccc(Br)cc1,28µM*,-4,1%,1%,-11%
O=c1oc2ccccc2c(O)c1CN1CCCCC1,-4%,1,-1%,0%,-10%
CCC(=O)N(C1=C(NC)C(=O)c2ccccc2C1=O)C(C)C,29%,-41*,-1%,0%,?
COc1ccc(-c2nc3ccccn3c2Nc2ccccc2C)cc1,33%,·,153%,·,·
CC(C)CN1C(=O)/C(=C/c2cccs2)NC1=S,14µM*,1,-3%,-2%,-14%
Cc1ccc(S(=O)(=O)Cc2cc(F)c([N+](=O)[O-])cc2[N+](=O)[O-])cc1,18µM*,2,-1%,-2%,-22%
